This is a sample that favours compounds with a hit; in the whole collection about 2.4% have one here.
D2 ag-1: Beta-Arrestin HTS for Positive Allosteric Modulators of the Human D2 Dopamine Receptor: Agonists. DiscoveRx PathHunter D2 beta-arrestin, luminescence, 90 min; 100% = 57 uM dopamine signal. activation, % (concentration not given with the values). actives 0.084% (n = 360,000); in the data active means activation above about 40%; inconclusive means between about 15% and that limit
Target sequence (P14416 whole entry, looked up): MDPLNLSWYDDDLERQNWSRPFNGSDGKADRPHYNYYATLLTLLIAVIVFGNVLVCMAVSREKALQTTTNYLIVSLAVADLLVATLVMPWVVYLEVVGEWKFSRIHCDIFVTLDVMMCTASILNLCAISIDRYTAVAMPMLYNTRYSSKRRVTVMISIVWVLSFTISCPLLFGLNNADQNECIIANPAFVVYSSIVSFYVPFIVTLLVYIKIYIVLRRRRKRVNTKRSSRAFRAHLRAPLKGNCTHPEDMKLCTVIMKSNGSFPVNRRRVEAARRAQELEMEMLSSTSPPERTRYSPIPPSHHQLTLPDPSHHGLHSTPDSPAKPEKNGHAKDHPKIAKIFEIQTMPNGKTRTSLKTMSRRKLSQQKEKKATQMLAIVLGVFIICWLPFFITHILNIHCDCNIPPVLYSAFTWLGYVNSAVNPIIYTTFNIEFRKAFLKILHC
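DiscoveRx PathHunter D2 beta-arrestin cells (2,100/well) attached overnight, then compound-stimulated 90 min at 37 C in HBSS/10 mM HEPES/0.1% Tween-20 buffer; beta-galactosidase complementation read by luminescence after 1 h at ambient temperature. Dopamine 57 uM final (EC100) as control.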
D2 PAM-1: HTS Assay for Positive Allosteric Modulators of the Human D2 Dopamine Receptor: Primary Screen for Potentiators. HEK293 T-REx D2, calcium flux, EC20 dopamine potentiation. potentiation, % at 10 µM. actives 0.34% (n = 340,000);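 active means potentiation over 3 SD above the plate norm, cut at about 30% in these data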; further: 0% is about no effect
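Calcium flux readout, no-wash dye, 1 read/s. Inducible HEK293 Trex D2 line, overnight 30 C. Compound alone 180 s (agonist flags), then EC20 dopamine, another 180 s to score potentiation.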
D2 PAM-2: Beta-Arrestin HTS for Positive Allosteric Modulators of the Human D2 Dopamine Receptor: Potentiators; D(2) dopamine receptor (Homo sapiens), P14416; DiscoveRx D2 beta-arrestin cells, luminescence, 90 min; 100% = 57 uM dopamine signal; potentiation, % (concentration not given with the values); actives 0.23% (n = 360,000); in the data active means potentiation above about 50%; inconclusive means mostly about 30% to 49%
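D2 cells co-treated with compound plus 50 nM dopamine (EC20) for 90 min at 37 deg C to detect potentiation. Beta-arrestin recruitment was read as enzyme-fragment luminescence after 1 h at ambient temperature. Full response was set by 57 uM dopamine.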
D2 ag-2: HTS Assay for Allosteric Agonists of the Human D2 Dopamine Receptor: Primary Screen for Agonists | actives 0.53% (n = 340,000) | D(2) dopamine receptor (Homo sapiens), P14416 | HEK293 T-REx D2 cells, calcium flux agonist mode | activation, % at 2 µM;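 active means activation over 3 SD above normal in the single-dose calcium agonist read, cut at about 30% in these data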; further: 0% is about no effect
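HEK293 Trex D2 cells, tetracycline-induced, o/n 30 C 5% CO2; no-wash Ca dye, RT 30–90 min; 10-cycle baseline, 23 nl cpd added, kinetic Ca read 180 s; agonist hits = positive Ca response.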
D2 antagonist: HTS Assay for Allosteric Antagonists of the Human D2 Dopamine Receptor: Primary Screen for Antagonists; D(2) dopamine receptor (Homo sapiens), P14416; HEK293 TREx D2 cells, calcium flux, dopamine EC80; inhibition, % at 10 µM; actives 2% (n = 340,000); in the data active means inhibition above about 30%; inactive means below that, where a call was filed; further: 0% is about no effect
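Tetracycline-induced HEK293 T-REx cells expressing D2 force-coupled to calcium signalling were dye-loaded, exposed to compound for 180 s, then challenged with an EC80 of dopamine; calcium flux was followed kinetically for a further 180 s.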
* = called active by the depositor; ? = inconclusive; / = no result given.

SMILES | D2 ag-1 | D2 PAM-1 | D2 PAM-2 | D2 ag-2 | D2 antagonist
CCn1c(=O)c(C(=O)NNC(=O)c2cccc(Cl)c2)c(O)c2ccccc21 | 4.6 | 45.5* | -2.6 | 17.9 | 11.7
O=C(c1ccc(NS(=O)(=O)c2ccc(F)cc2)cc1)N1CCC1 | -7.7 | 8.5 | -25.4 | -0.5 | 41.8*
c1nc(NCC2(N3CCOCC3)CCCCC2)c2ccsc2n1 | -1.2 | 38.2* | -7.7 | -1.9 | -3.2
CCNC(=S)N(CCc1c(C)[nH]c2ccc(OC)cc12)Cc1cccnc1 | 0.5 | 33.0* | 5.4 | -0.8 | -18.9
Nc1ccccc1SCc1ccccc1 | -6.6 | -5.1 | -10.7 | -0.2 | 30.7*
CCCN(CCC)S(=O)(=O)c1ccc(C(=O)N2CCn3c4c(c5cc(C)ccc53)CCCC42)cc1 (stereo not given) | / | 3.5 | / | / | /
CS(=O)(=O)Nn1cnc2ccccc2c1=O | 2.3 | 34.9* | -2.6 | -0.5 | 3.6
COc1ccc(NC(=S)NCC(c2cccnc2)N2CCOCC2)cc1 (stereo not given) | -0.3 | 30.3* | -0.4 | 0.4 | 10.0
CCN1CCN(C(=O)c2ccc3c(c2)N(Cc2ccccc2)C(=O)c2ccccc2S3(=O)=O)CC1 | -2.2 | -23.5 | -12.6 | 0.4 | 40.4*
CC(C)OCCCn1c(=O)c2ccccc2n2c(-c3cc(Cl)ccc3O)nnc12 | / | 20.2 | / | 5.7 | /
COc1ccc(S(=O)(=O)NCCc2csc3nc(-c4ccc(OC)c(OC)c4)nn23)cc1C | / | -2.9 | / | 0.4 | /
O=C(N/N=C/c1cccc([N+](=O)[O-])c1)c1ccc(Br)cc1 | 2.0 | 6.0 | -9.2 | -0.1 | 2.9
COc1ccc(OC)c(-c2nc3c(C#N)c[nH]n3c2NC2CCCCC2)c1 | / | 5.4 | / | -1.7 | /
COc1ccc(NC(=O)c2cc3ccccc3o2)c(OC)c1 | / | -10.7 | / | / | /
CCN(CC)CCn1c(NC(=O)c2ccc(C(F)(F)F)cc2)nc2ccccc21 | -3.5 | -30.7 | -25.5 | -1.2 | 88.3*
COc1ccccc1C/C(N)=N/OC(=O)c1cccc([N+](=O)[O-])c1C | ? | -0.9 | 136.3* | -1.4 | 4.8
O=S1(=O)CCC(NS(=O)(=O)c2cccc3cccnc23)C1 (stereo not given) | -1.1 | 34.2* | 12.1 | -1.4 | -7.6
COc1ccc(OC)c(NC(=O)NCc2ccc(F)cc2)c1 | -0.1 | -16.1 | -18.2 | 0.8 | 38.9*
O=C(Nc1ccccc1)N(Cc1cccs1)c1ccc(F)cc1 | / | 5.9 | / | 0.0 | /
Cc1ccc(S(=O)(=O)CC(=O)c2ccc(C)c([N+](=O)[O-])c2)cc1 | 2.3 | 0.0 | -8.1 | 0.8 | 78.8*
C=CCNC(=O)CC(=O)N/N=C/c1ccc(C(=O)OC)cc1 | 1.1 | -2.1 | -9.2 | 0.8 | 33.4*
COc1cccc(CNC(=O)c2ccc(NC(=O)N3CCCCc4ccccc43)cc2)c1 | / | -6.6 | / | 1.3 | /
CCOc1ccc(C(=O)NNC(=O)CN2C(=O)NC3(CCCC3)C2=O)cc1 | -3.9 | -10.7 | 3.2 | 0.3 | 42.1*
Cc1ccc(Oc2cc([N+](=O)[O-])cc3c2C(=O)Nc2ccccc2O3)cc1 | 1.9 | 13.9 | 6.2 | 1.8 | 30.1*
c1ccc(-c2ncc(CN3CCN(c4ccccn4)CC3)[nH]2)cc1 | -0.9 | -24.6 | -13.3 | 10.1 | 88.7*
SMILES | D2 ag-1 | D2 PAM-1 | D2 PAM-2 | D2 ag-2 | D2 antagonist
CCCn1c(Nc2ccccc2)nc2ccccc21 | -6.4 | -5.3 | -30.7 | 0.0 | -16.9
N/C(Cc1ccc([N+](=O)[O-])cc1)=N\OC(=O)c1ccco1 | 52.7* | / | 21.0 | / | /
O=c1[nH]c(/C=C/c2ccccn2)nc2ccccc12 | -9.2 | 1.9 | -6.1 | 1.1 | 37.1*
CCCCN(C)C(=O)c1ccc(S(=O)(=O)N2CCOCC2)cc1 | -1.8 | 2.9 | 0.2 | -0.2 | 32.6*
COC(=O)c1sc2cccc(F)c2c1S(=O)(=O)N1CCN(c2ccc(F)cc2)CC1 | / | 14.4 | / | -2.2 | /
Cc1ccc(C(=O)NCc2ccccc2F)cc1S(=O)(=O)N1CCCC1 | 2.1 | 11.8 | -10.5 | 0.8 | -30.5
COc1ccc(-c2nnc(NC(=O)c3ccc(F)cc3)o2)cc1 | -6.1 | -12.9 | 1.2 | -0.5 | 33.9*
Cc1ccc(S(=O)(=O)CCC(=O)O)cc1C | 2.1 | -1.8 | -4.8 | 0.4 | 35.5*
O=C1CC(c2cccs2)CC2=C1C(c1ccccc1)n1ncnc1N2 (stereo not given) | 0.1 | -6.4 | -4.8 | -0.4 | 21.2
CCOCCCNC(=O)Nc1cc(C(=O)NCc2ccc(C(C)C)cc2)ccc1N1CCCC1 | / | 12.9 | / | 0.4 | /
Cc1cc(Cl)ccc1NC(=O)CN1CCN(C(=O)c2ccco2)CC1 | 2.3 | 3.6 | 3.6 | 1.4 | 3.6
COc1cccc(C(=O)Nc2cccc(-c3cn4c(C)csc4n3)c2)c1OC | / | 10.1 | / | / | /
Nc1nc(Cl)nc2c1ncn2[C@@H]1O[C@H](CO)[C@@H](O)[C@H]1O | 2.0 | 12.3 | -17.3 | 4.0 | 37.4*
CC(=O)N1CCc2cc(Br)cc(S(=O)(=O)N3CCC(C(=O)Nc4cccc(C)c4C)CC3)c21 | / | -1.6 | / | -0.6 | /
COc1ccc(/C=N/N2C(=O)CSC2=S)cc1Br | -1.8 | -4.1 | -2.4 | 8.0 | 33.3*
Cc1ncc(CO)c2c1Oc1nc(-c3ccccc3F)nc(SCC(=O)N3CCCCC3)c1C2 | / | 3.6 | / | 0.6 | /
O=C1CCSC2(C(=O)N(Cc3ccccc3)c3ccccc32)N1c1ccccc1 (stereo not given) | / | 5.3 | / | / | /
O=C(C1CCC(CNS(=O)(=O)c2cccc3cccnc23)CC1)N1CCCC1 (stereo not given) | 0.6 | -4.0 | -2.7 | -1.9 | 10.6
Cn1c(CN2CCN(c3ccccc3NS(C)(=O)=O)CC2)nc2ccccc21 | -4.1 | -18.1 | -23.6 | 0.6 | 32.5*
COc1cccc(OC)c1C(=O)NCCSC1CCCCC1 | 0.9 | -6.5 | 1.7 | -1.6 | 40.5*
Cc1cc(C)nc(NNS(=O)(=O)c2ccc(Cl)cc2)n1 | -15.0 | / | -39.9 | / | /
N#Cc1cccc(C(c2nnnn2C2CCCC2)N2CCC(Cc3ccccc3)CC2)c1 (stereo not given) | -3.6 | 40.2* | 1.1 | -0.1 | 1.1
COc1ccc(N2CCN(CCCNC(=O)C3COc4ccc(OC)cc4C3)CC2)cc1 (stereo not given) | / | 1.2 | / | -1.0 | /

Screens (PubChem BioAssay)
